The whole screen tested about 310,000 compounds, of which about 14,000 (4.5%) showed an effect of 50% or more. The effect is printed as a negative number. What follows is part of a selection rich in strong results, with near analogues and random picks from the rest.
Target: human ether-à-go-go-related gene (hERG) potassium channel (human, UniProt Q12809)
Test: primary screen, population patch clamp on CHO cells stably expressing hERG; higher = less effect of the substance
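Note: peak tail current of the secondary pulse compared with the same well before compound.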

human ether-à-go-go-related gene (hERG) potassium channel, sequence (Q12809 whole entry, looked up): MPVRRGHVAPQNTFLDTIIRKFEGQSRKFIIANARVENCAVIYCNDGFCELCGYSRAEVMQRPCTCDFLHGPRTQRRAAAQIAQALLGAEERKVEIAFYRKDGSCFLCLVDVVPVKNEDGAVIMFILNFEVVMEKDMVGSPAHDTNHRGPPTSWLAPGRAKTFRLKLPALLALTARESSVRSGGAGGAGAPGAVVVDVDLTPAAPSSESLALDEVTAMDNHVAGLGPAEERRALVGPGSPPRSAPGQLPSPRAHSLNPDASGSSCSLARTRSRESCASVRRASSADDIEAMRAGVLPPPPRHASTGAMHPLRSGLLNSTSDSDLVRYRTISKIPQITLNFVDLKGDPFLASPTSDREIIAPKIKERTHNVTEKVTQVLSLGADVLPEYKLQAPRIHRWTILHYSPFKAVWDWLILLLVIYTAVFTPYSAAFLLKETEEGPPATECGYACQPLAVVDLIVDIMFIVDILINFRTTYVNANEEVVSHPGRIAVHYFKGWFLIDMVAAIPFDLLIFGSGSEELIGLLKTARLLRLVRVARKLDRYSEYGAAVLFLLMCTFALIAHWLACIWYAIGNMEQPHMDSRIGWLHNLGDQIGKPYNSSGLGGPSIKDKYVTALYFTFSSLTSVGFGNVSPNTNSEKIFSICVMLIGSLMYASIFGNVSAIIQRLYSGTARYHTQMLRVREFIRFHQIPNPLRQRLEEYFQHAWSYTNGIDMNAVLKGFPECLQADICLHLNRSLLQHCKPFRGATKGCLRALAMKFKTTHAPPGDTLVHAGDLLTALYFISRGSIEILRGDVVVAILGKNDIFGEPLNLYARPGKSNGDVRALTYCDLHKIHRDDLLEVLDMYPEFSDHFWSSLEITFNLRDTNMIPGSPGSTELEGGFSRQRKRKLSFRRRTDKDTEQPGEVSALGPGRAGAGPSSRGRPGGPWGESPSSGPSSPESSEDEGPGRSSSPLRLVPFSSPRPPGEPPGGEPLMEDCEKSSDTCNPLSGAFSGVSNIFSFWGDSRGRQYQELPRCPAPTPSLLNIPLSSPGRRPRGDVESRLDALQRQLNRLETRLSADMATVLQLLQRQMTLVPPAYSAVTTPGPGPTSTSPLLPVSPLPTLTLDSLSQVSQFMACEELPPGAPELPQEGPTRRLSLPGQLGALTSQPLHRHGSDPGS

Structure (SMILES)	hERG current change (%, negative = inhibition) at 10uM [%]
Cc1cc2cc(CN(Cc3ccco3)C(=O)NCc3ccccc3)c(=O)[nH]c2cc1C	-6.54
CCOC(=O)c1sc(=S)n(C)c1NC(=O)c1ccc(C(C)(C)C)cc1	11.8
Cc1cc(C(=O)NC2CCCN(Cc3ccc(Cl)cc3)C2)n(C)n1 (stereo not drawn)	-16
COc1ccccc1NC(=O)COC(=O)C1CCN(/C=C/C(=O)C(F)(F)F)CC1	-49.6
Cc1onc(-c2ccccc2Cl)c1C(=O)N1CCOC12CCCCC2	1.15
COc1ccc(-n2c(Cc3cccn3C)nnc2SCC(=O)Nc2cccc(F)c2)cc1	-54.3
Cc1cc(C)c(OCC(=O)NCC2COc3ccccc3O2)c(C)c1 (stereo not drawn)	-13.9
CCc1[nH]c(=S)c(C#N)c(-c2ccccc2)c1C(=O)OC	25.5
CCCc1ccc2oc(C(=O)N(C)Cc3cnccn3)c(C)c2c1	-10.9
COC(=O)c1cn(CC(=O)N2CCCCCC2)c2ccccc12	-40.1
CCOc1ccc(CN2CCN(Cc3cccn3-c3nccs3)CC2CCO)cc1 (stereo not drawn)	-76.1
O=C(NCCO)c1cc2ccccc2c(=O)s1	6.96
CCOC(=O)c1c(C)n(C)c2c1cc(OC(C)=O)c1ccccc12	19.7
O=[N+]([O-])c1cc(/C=N/n2cnnc2)ccc1N1CCCC1	-38.7
CCOC(=O)c1cc(NC(=O)c2ccc(C)cc2)c(=O)oc1C(F)(F)F	-2.5
CCC(NC(=O)c1cc(COc2cncc(Cl)c2)on1)c1ccncc1 (stereo not drawn)	8.75
Cc1ccc(-n2nnnc2SCC(=O)c2c(N)n(C3CC3)c(=O)[nH]c2=O)cc1C	-10.6
CC1CCN(CC(=O)Nc2ccc(S(=O)(=O)N3C(C)CCCC3C)cc2)CC1 (stereo not drawn)	3.93
COc1ccc(CCNC(=O)C2CCN(C(=O)c3ccc(F)cc3)CC2)cc1	10.2
Cc1ccc(C)c(S(=O)(=O)N2CCCC2CNC(=O)C(=O)NCc2ccco2)c1 (stereo not drawn)	-54.2
CCOC(=O)c1cnc2c(cnn2C)c1NCCCN(C)C	-51.7
COCCn1c(=NC(=O)CN2C(=O)CCC2=O)sc2cc(S(N)(=O)=O)ccc21	-9.48
COc1ccccc1NC(=O)CSc1ccc2nnc(-c3ccncc3)n2n1	-31.3
COc1ccccc1OCC(=O)NNC(=O)C1CCN(c2ncnc3sc(C)c(C)c23)CC1	10.5
CC1(C)C(/C=C/C=C/C=C/C=C2\N(CCCCS(=O)(=O)[O-])c3ccc4ccccc4c3C2(C)C)=[N+](CCCCS(=O)(=O)[O-])c2ccc3ccccc3c21.[Na+]	-15.5
COc1cccc(CN(CC(=O)NCc2ccccc2)S(=O)(=O)CCl)c1	-16.8
CC(C)Cn1c(SCC(=O)N2CCN(C(=O)c3ccco3)CC2)nc2ccccc2c1=O	-73.2

Structure (SMILES)	hERG current change (%, negative = inhibition) at 10uM [%]
O=C(c1ccc(N2CCN(C3CC(=O)N(c4ccc(F)cc4)C3=O)CC2)cc1)c1cccnc1 (stereo not drawn)	-50.6
O=C(c1ccccc1F)N1CCN(c2ccccc2F)CC1	-2.08
CC1CC(OC(=O)c2ccccc2)CC(C)N1C.Cl (stereo not drawn)	-5.09
Cc1nc(SC2CC(=O)N(c3ccccc3)C2=O)nc2c1CCCC2 (stereo not drawn)	-3.22
Cc1ccccc1C(NC(N)=O)c1ccccc1 (stereo not drawn)	0.289
NNC(=O)c1ccc(Cl)cc1	2.74
COc1ccc(S(=O)(=O)N(CC(=O)NCc2ccccn2)c2ccc(Cl)cc2)cc1	13.3
CCC(=O)Nc1cccc(C(=O)/C=C/c2ccc(F)cc2)c1	-69.1
COc1cccc2cc(C(C)=O)oc12	15.5
CC(=O)Oc1ccc(/C=C2/SC(=S)N(Cc3ccccc3)C2=O)cc1	10.2
O=C(Cc1ccc(S(=O)(=O)N2CCCC2)s1)NC1CCCCCC1	-31.4
CCc1c(C)sc(NC(=O)c2cc(-c3ccc(O)cc3)on2)c1C#N	11.2
CC1(C)NC(=O)N(CCCC(=O)Nc2ccc(C(F)(F)F)cc2)C1=O	-16.9
COc1ccc(-c2cn3c(C)c(C(=O)N4CCc5ccccc5C4)sc3n2)cc1	-31.9
Cc1ccc(NC(=O)c2cccc(S(=O)(=O)N3CCN(c4ccc(F)cc4)CC3)c2)nc1	-14.6
CCc1ccccc1NC(=O)COc1ccc2c(=O)c(Oc3cc(C)ccc3C)coc2c1	10.5
O=C(NCCCN1CCN(c2cccc(Cl)c2)CC1)c1nc(-c2ccncc2)no1	-63.2
CC1CCCC(C)N1CCCNC(=O)C(=O)Nc1ccc2nc3n(c(=O)c2c1)CCCCC3 (stereo not drawn)	16.8
COc1ccc(C(=O)N/C(=C\c2cn(C)c3ccccc23)C(=O)N2CCOCC2)cc1	-10.9
O=C(OCCN1CCN(C2=NS(=O)(=O)c3ccccc32)CC1)c1cccc(Br)c1	-68.6
COc1ccc(NC(=O)C2CC(=O)N(Cc3ccco3)C2)cc1Cl (stereo not drawn)	-4.14
O=C(CNC(=O)c1ccc(Cl)cc1Cl)OCN1C(=O)c2ccccc2C1=O	3.68
COc1c(Cl)cc(Cl)cc1C(=O)Nc1ccccc1N1CCN(C(C)=O)CC1	3.01
COc1cccc(N2CCN(C(=O)c3ccc(CS(=O)Cc4ccc(C)cc4)o3)CC2)c1 (stereo not drawn)	-11.4
CCCCn1c(NCc2ccc(N(C)C)cc2)nc2ccccc21	-43.7
CCOC(=O)C1CCN(C(=O)Cn2cnc3sc(C)c(S(=O)(=O)N4CCCCC4)c3c2=O)CC1	-35.5
O=C1Nc2ccccc2S/C1=C/Nc1cccc(Cl)c1	-3.01
